The panel holds about 83,000 compounds, 20% with a hit somewhere; the sample as a whole holds those more often.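 In brief: 96-well plates, 48 h treatment, single concentration, percent growth endpoint.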 Values without a mark were called inactive. Calls of active or inactive are those of the source. Rule for the calls: active = growth percent below 10; inactive = the rest.
system: CAKI-1 renal; test: NCI-60 one-dose screen, 48 h (100 = growth as untreated, 0 = no growth, -100 = all killed); conditions: 10 µM

SMILES | growth
COc1cc2cc(C(=O)N3C[C@@H](CCl)c4c3cc(OC(=O)N3CCN(C)[C@@H]5CSSC[C@H]53)c3ccccc43)[nH]c2c(OC)c1OC | -9.91% (active)
CC1=C(CCC=O)C2=C(C)C3(CC3)[C@@](C)(O)C(=O)C2=C1 | -100% (active)
COC(=O)C[C@](O)(CCC(C)C)C(=O)O[C@@H]1C(OC)=C[C@]23CCCN2CCc2cc4c(cc2[C@H]13)OCO4 | -13.1% (active)
O=C(/C=C/c1ccc(Cl)cc1)c1nc2ccccc2n1Cc1ccc(F)cc1 | 41.8%
CC[C@]12C=CCN3CC[C@@]4(c5ccc(OC)cc5N(C)[C@H]4[C@@](O)(C(=O)OC)[C@@H]1OC(=O)CCC[P+](C1CCCCC1)(C1CCCCC1)C1CCCCC1)[C@@H]32 | -8.49% (active)
CC1=C2C(=C[C@@](C)(COP(=O)(Oc3ccccc3)Oc3ccccc3)[C@@H]2O)C(=O)[C@@](C)(O)C12CC2 | -19.5% (active)
CC(=O)Oc1ccccc1C(=O)NC([Se])=NC1CCCCC1 | -75.4% (active)
CCOP(=O)(CC(F)(F)C(F)(F)F)OCC | 2.63% (active)
CC(C)C[C@H](NC(=O)CNC(=O)C[C@H]1O[C@@H]2OC3(C)CC[C@H]4[C@H](C)CC[C@@H]([C@H]1C)[C@@]24OO3)B(O)O | 19.2%
C[C@H]1[C@@H](Oc2ccc(-c3cn(-c4ccnc5cc(Cl)ccc45)nn3)cc2)O[C@@H]2OC3(C)CC[C@H]4[C@H](C)CC[C@@H]1[C@@]24OO3 | 25.6%
C[C@H]1[C@H](OC(=O)CCC(=O)N(CCCc2cn(-c3ccc([N+](=O)[O-])cc3)nn2)CCNc2ccnc3cc(Cl)ccc23)O[C@@H]2OC3(C)CC[C@H]4[C@H](C)CC[C@@H]1[C@@]24OO3 | 37.4%
COc1cc2cc(C(=O)N3C[C@@H](CCl)c4c3cc(OC(=O)N3CCN(C)[C@@H]5CSSC[C@@H]53)c3ccccc43)[nH]c2c(OC)c1OC | -0.707% (active)
COc1cc2cc(C(=O)N3C[C@@H](CCl)c4c3cc(OC(=O)N3CCN(C(=O)CCC(=O)N5CCN(C)CC5)[C@@H]5CSSC[C@@H]53)c3ccccc43)[nH]c2c(OC)c1OC | 13.9%
COC(=O)c1ccc(-n2cc(CCCN(CCNc3ccnc4cc(Cl)ccc34)C(=O)CCC(=O)O[C@@H]3O[C@@H]4OC5(C)CC[C@H]6[C@H](C)CC[C@@H]([C@H]3C)[C@@]46OO5)nn2)cc1 | 44.5%
O=C([Se]C1C=CCCC1)c1ccc(C(=O)[Se]C2C=CCCC2)s1 (centres undefined) | -61.6% (active)
O=C(/C=C/c1cccc(Br)c1)c1nc2ccccc2n1Cc1ccc(F)cc1 | 54.4%
CC[C@]12C=CCN3CC[C@@]4(c5ccc(OC)cc5N(C)[C@H]4[C@@](O)(C(=O)OC)[C@@H]1OC(=O)CCC[P+](c1ccc(C)cc1)(c1ccc(C)cc1)c1ccc(C)cc1)[C@@H]32 | -95.3% (active)
O=C(NC([Se])=NC1CCCCC1)c1ccccc1 | 32.4%
O=C(/C=C/c1ccc(F)cc1)c1nc2ccccc2n1Cc1ccc(F)cc1 | 43.9%
O=C(/C=C/c1ccccc1)c1nc2ccccc2n1Cc1ccc(Br)cc1 | -19.2% (active)

SMILES | growth
C=CC[Se]C(=O)c1cncc(C(=O)[Se]CC=C)c1 | -8.92% (active)
COc1ccc(OC)c(/C=C/C(=O)c2nc3ccccc3n2Cc2ccc(F)cc2)c1 | 32.2%
O=C(/C=C/c1ccc(F)cc1)c1nc2ccccc2n1Cc1ccc(Br)cc1 | -23% (active)
CC[C@]12C=CCN3CC[C@@]4(c5ccc(OC)cc5N(C)[C@H]4[C@@](O)(C(=O)OC)[C@@H]1OC(=O)CCCC[P+](c1ccc(C)cc1)(c1ccc(C)cc1)c1ccc(C)cc1)[C@@H]32 | -95.2% (active)
CC(C)N=C([Se])NC(=O)c1cccs1 | 31.1%
CC1=C(CCC=NNC(N)=O)C2=C(C)C3(CC3)[C@@](C)(O)C(=O)C2=C1 | -59.8% (active)
Cc1ccc2[nH]c(=S)n(-c3ccc(F)cc3)c(=O)c2c1 | 97.3%
C#CC[Se]C(=O)c1ccc2n[se]nc2c1 | 71.3%
CC1=C(COCCOC(=O)c2ccc(S(=O)(=O)F)cc2)C2=C(C)C3(CC3)[C@@](C)(O)C(=O)C2=C1 | -1.85% (active)
CC12CCC3(CCC(=O)NCCCNc4ccnc5cc(Cl)ccc45)[C@@](C)(OO[C@]3(C)O1)O2 | -25% (active)
O=C(/C=C/c1ccc(Br)cc1)c1nc2ccccc2n1Cc1ccc(Br)cc1 | 16%
COC(=O)CCn1c(-c2ccc(-n3cc(-c4ccc(O[C@H]5O[C@@H]6OC7(C)CC[C@H]8[C@H](C)CC[C@@H]([C@H]5C)[C@@]68OO7)cc4)nn3)cc2)nc2ccccc21 | 13.7%
CC1=C(C=O)C2=C(C)C3(CC3)[C@@](C)(O)C(=O)C2=C1 | 31.7%
N#C[Se]CC(=O)Nc1cccc(C(F)(F)F)c1 | -72.1% (active)
CCC[Se]C(=O)c1ccc(C(=O)[Se]CCC)s1 | -78.1% (active)
C[C@H]1[C@@H](CC(=O)N[C@@H](Cc2coc3ccccc23)B(O)O)O[C@@H]2OC3(C)CC[C@H]4[C@H](C)CC[C@@H]1[C@@]24OO3 | 25.2%
O=C(/C=C/c1ccco1)c1nc2ccccc2n1Cc1ccc(F)cc1 | 57.6%
COC(=O)C[C@](O)(CCC(C)C)C(=O)O[C@H]1C(OC)=C[C@@]23CCCN2CCc2cc4c(cc2[C@@H]13)OCO4 | -28.4% (active)
C[C@H]1[C@H](OC(=O)CCC(=O)N(CCCc2cn(-c3ccc(C#N)cc3)nn2)CCNc2ccnc3cc(Cl)ccc23)O[C@@H]2OC3(C)CC[C@H]4[C@H](C)CC[C@@H]1[C@@]24OO3 | 40.8%

From PubChem BioAssay (NCI)
